DUSP3 inh: inhibitors of human VHR1 phosphatase (DUSP3); P51452; recombinant VHR phosphatase, pNPP absorbance; inhibition, % at 13.3 µM; 290,000 compounds, 0.52% hits; in the data active = inhibition above about 50%
Target sequence (P51452 whole entry, looked up): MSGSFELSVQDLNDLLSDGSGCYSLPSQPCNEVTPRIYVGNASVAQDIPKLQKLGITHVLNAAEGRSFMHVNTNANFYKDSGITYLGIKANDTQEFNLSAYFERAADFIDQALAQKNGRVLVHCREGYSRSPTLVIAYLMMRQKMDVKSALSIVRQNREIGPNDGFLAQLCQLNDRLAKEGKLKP
Sa ugtP lethal: growth inhibition of S. aureus ugtP deletion strain; S. aureus RN4220 ugtP deletion, OD600 growth, 16 h; growth inhibition, % (no concentration beside the values); 330,000 compounds, 0.54% hits; in the data active = growth inhibition above about 68%;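 note: plate controls were untreated wells for no effect and antibiotic for full effect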
PfHsp40 rescue: rescue of PfHsp40-mediated yeast toxicity; 340,000 compounds, 0.68% hits; AID 504582; growth rescue, % at 12.5 µM; S. cerevisiae expressing PfHsp40, growth rescue, ATP luminescence; in the data active = growth rescue above about 28%, passing the limit was not always enough;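 note: yeast W303a lacking pdr1 and pdr3 grown in galactose medium; growth measured after three days at 30 °C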
PrPC TRFRET: reduces human prion protein on the cell surface. P04156. cell surface PrPC, TR-FRET read-out. inhibition, % at 13.8 µM. 370,000 compounds, 0.43% hits; in the data active = inhibition above about 24%; note: 0% = median of the test wells and 100% = reference compound wells
Sa RN4220 lethal: S. aureus RN4220 growth inhibition; OD600, 16 h; 330,000 compounds, 0.33% hits; inhibition, % (test concentration not listed); in the data active = inhibition above about 85%;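 note: plate controls were untreated cells for no effect and reference antibiotic for full effect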
Numbers without * were called inactive; . = no result shown. Rows were chosen to be rich in hits. Some 1.8% of all compounds tested hit in one or more screens of this group.

SMILES | DUSP3 inh | Sa ugtP lethal | PfHsp40 rescue | PrPC TRFRET | Sa RN4220 lethal
COC(=O)c1cc(NC(=O)CSc2nnc(N)s2)ccc1Cl | 16.6 | 0.0 | 0.1 | 8.5 | 8.1
CCn1cc(C(=O)O)c(=O)c2cc(F)c(N3CCNCC3)nc21 | . | 97.4* | -0.2 | 0.7 | 97.6*
CCOC(=O)C1=CCC(c2cc3ccc(OC)cc3n2C)N(S(=O)(=O)c2ccc(C)cc2)C1C(=O)OCC (stereo not given) | . | -1.7 | . | . | 11.2
CCCCCc1c(C)nc(N2CCc3ccccc32)[nH]c1=O | 52.9* | -11.6 | 1.0 | 0.5 | -12.7
N=c1c2c(-c3ccccc3)c(-c3ccccc3)n(Cc3ccco3)c2ncn1CCO | 17.7 | 84.7* | 0.2 | -11.8 | -0.4
Cc1ccc(NC(=O)CSc2ccc(-c3ccccn3)nn2)c(C)c1 | -11.6 | 2.3 | 104.7* | -1.7 | -0.6
O=C1c2ccccc2-n2c1nc1ccccc1c2=O | 16.5 | 53.8 | 57.7* | 0.5 | 53.7
O=C(Nc1ccc(S(=O)(=O)Nc2ccc(F)cc2)cc1)c1ccc(CN2CCOCC2)cc1 | -14.0 | 8.6 | -0.5 | 11.1 | -3.3
CC(CSc1ccccc1)CN1CCC(NC(=O)OCc2ccccc2)CCC1=O (stereo not given) | . | 0.6 | . | . | 7.5
O=C(N/N=C/c1ccc(-c2cccc([N+](=O)[O-])c2)o1)c1ccccc1O | 28.4 | . | 1.8 | -3.8 | .
CCN(CC)c1ccc(C=NNc2ccc(C)cc2)c(O)c1 | . | 26.1 | . | . | 0.4
Cc1ccc(S(=O)(=O)N2C(c3ccc(C(C)C)cc3)CC=C(C(=O)O)C2c2ccc(F)cc2)cc1 (stereo not given) | . | 42.2 | . | . | 32.8
CCN1C(C#N)=C(C#N)N=C(C)CC1(C)C | 52.9* | 2.1 | 1.3 | -5.4 | 0.3
OC(CN1C2=NCCCN2c2ccccc21)c1ccc2c(c1)OCO2 (stereo not given) | 3.0 | 7.2 | -1.6 | -7.4 | -0.6
COc1ccc(C(=O)NN=Cc2ccccc2OC(=O)c2ccccc2)cc1 | . | -15.0 | . | . | 8.1
CC1C/C(=C/c2ccncc2)C(=O)/C(=C/c2ccncc2)C1 (stereo not given) | 8.2 | -2.7 | 50.5* | 7.2 | 7.5
CC(=O)NN=Cc1cc(C)n(-c2ccc(Br)cc2)c1C | . | -0.9 | . | . | -2.5
O=[N+]([O-])c1ccccc1-c1cc(-c2cc(Cl)ccc2O)n[nH]1 | -10.1 | 5.9 | 144.5* | -14.3 | -9.6
O=C(Nc1ccc(Cl)cc1)/C(=C/c1cccc(O)c1)c1nc2ccccc2s1 | 4.6 | 89.2* | -0.9 | 16.1 | 68.7
COc1ccc(C(N)=NOC(=O)c2ccc(C)c([N+](=O)[O-])c2)cc1OC | . | -1.2 | . | . | 4.9
Cc1cccc(C(=O)c2cnc3ccccc3c2-c2ccccc2)c1 | 9.0 | 88.0* | 6.7 | 2.0 | -1.5
CN(C)c1nc(SCc2ccc(Cl)cc2)nc2c1CCCC2 | 3.6 | -15.3 | 220.3* | -4.5 | -2.7
CC1(C)CC(=O)C2=C(C1)Oc1ncn(Cc3ccco3)c(=N)c1C2c1ccccc1 (stereo not given) | 39.8 | -1.8 | 1.4 | 2.6 | -1.0
O=C(O)C=CC(=O)Nc1ccc(S(=O)(=O)Nc2nccs2)cc1 | . | 0.4 | . | . | 0.6
O=[N+]([O-])c1ccc(N=Nc2ncc[nH]2)cc1 | 8.8 | 9.9 | 84.5* | 3.7 | 19.2
SMILES | DUSP3 inh | Sa ugtP lethal | PfHsp40 rescue | PrPC TRFRET | Sa RN4220 lethal
O=C1OC(c2ccc(O)cc2)(c2ccc(O)cc2)c2ccccc21 | -6.8 | 0.3 | 0.6 | -0.3 | 7.4
O=C(NNC(=O)c1ccccc1OCc1ccc(F)cc1)c1ccccc1O | 5.5 | 5.6 | 43.2* | -2.5 | 1.5
Cc1ccc2nc(-c3ccc(NC(=S)NC4CC(C)(C)NC(C)(C)C4)cc3)sc2c1 | 16.9 | 95.1* | -1.0 | 4.5 | 99.7*
O=C1C=C(c2ccc3c(c2)oc2ccccc23)CC(c2ccc3c(c2)OCO3)C1 (stereo not given) | . | 2.0 | . | . | -4.3
Cc1cccc(COc2ccc(C=NNC(=O)c3nnn(-c4nonc4N)c3CN3CCCCC3)cc2)c1 | . | -3.2 | . | . | 3.9
S=C(NCc1ccco1)Nc1ccc(Oc2ccc(Cl)cc2)cc1 | -14.6 | -32.2 | 194.3* | -1.0 | -8.2
COc1ccccc1NC(=O)CN1CCN(C2c3ccccc3-c3ccccc32)CC1 | 50.8* | -26.0 | 0.5 | -0.2 | -5.1
CCCCCC(=O)Nc1cccc(C2=NOC3(C2)CC(C(N)=O)N(C(=O)CCCCC)C3)c1 (stereo not given) | . | 3.4 | . | . | 5.1
Cc1cc(NC(=O)Cn2ccsc2=N)c([N+](=O)[O-])cc1C | 16.0 | 18.1 | 0.3 | -2.5 | 4.8
CCCCOc1ccc2c(c1)C(=O)c1cc(O)ccc1-2 | 3.1 | 92.2* | 284.1* | 5.6 | 20.0
CC(C)CCN1C(=O)c2ccc(-c3nc4ccccc4c(=O)o3)cc2C1=O | 50.3* | 5.7 | 2.0 | 6.5 | 3.9
O=C(Nc1nnc(C(F)(F)F)s1)C1COc2ccccc2O1 (stereo not given) | 2.1 | 88.4* | 1.3 | 1.9 | 90.6
COC(=O)c1[nH]c2ccccc2c1CN1CCOCC1 | 55.7* | 13.6 | 3.6 | 5.7 | 4.2
COCCNC(=O)c1oc2ccc3c(c2c1C)C(O)CC(C)(C)O3 (stereo not given) | 56.9* | 6.5 | -1.0 | 8.7 | 3.1
CCCCOc1ccc(C=CC(=O)NC2=Nc3ccccc3NC(C)=C2C(=O)OCC)cc1OC | . | -11.4 | . | . | -0.7
COc1ccc(Cl)cc1NC(=O)COC(=O)/C=C/c1c(C)nn(C2CCS(=O)(=O)C2)c1Cl (stereo not given) | 17.2 | . | 0.8 | 3.5 | .
O=c1c2c(-c3ccccc3)csc2nc2c3ccccc3c(NCCN3CCOCC3)nn12 | 21.7 | 60.1 | -0.1 | -10.1 | 91.1*
Cc1ccsc1C(=O)N1CCCC(CCC(=O)NCc2ccccc2F)C1 (stereo not given) | 22.0 | 0.3 | 36.7* | 5.6 | 2.1
Cc1cc(OCC(=O)NC2CC(C)(C)NC(C)(C)C2)c2c(C)c(C)c(=O)oc2c1 | 28.0 | 11.9 | -1.0 | -6.0 | 4.6
COc1ccc(-c2cc(C(=O)NNC(=S)NC(=O)c3c(-c4ccccc4)noc3C)[nH]n2)cc1 | -10.6 | 27.6 | 286.9* | -3.6 | 25.6
O=C(Nc1ccc(Cl)cn1)c1cccc(S(=O)(=O)N2CCCCCC2)c1 | . | . | . | -0.2 | .
Cc1cc(C(=O)COC(=O)Cc2n[nH]c(=O)c3ccccc23)c(C)n1-c1cccc(C(F)(F)F)c1 | 17.0 | 11.1 | 95.6* | 2.0 | -1.8
c1csc(CN2CCNCC2)c1 | 55.5* | 5.1 | -1.5 | 3.1 | 5.2
CC(=O)c1ccccc1OC(=O)c1ccc(-c2ccccc2)cc1 | . | 100.3* | 1.2 | -9.6 | 9.3
CN(C)c1ccc(/C=C/c2ccc3ccccc3[n+]2C)cc1 | 32.8 | 95.4* | 52.6* | -51.0 | 96.7*
O=C(NCc1ccccc1)C1=CC(c2csc3ccccc23)CC(OCCCCO)O1 (stereo not given) | . | 3.9 | . | . | 0.3
O=C(CN1CC(=O)Nc2ccccc21)Nc1ccc(F)c(F)c1 | -10.8 | 12.2 | 42.6* | -4.1 | 0.4
COCCCNc1nc2c(c(=O)n(Cc3ccc(F)cc3)c(=O)n2C)n1C | . | 1.4 | -1.0 | 5.7 | 2.8
COC(=O)C1=NN(C(=O)c2cccc(Br)c2)C(O)(c2ccc(Cl)cc2)C1 (stereo not given) | -0.6 | -10.9 | 493.8* | 2.9 | 21.7
